# Shown is part of a subset that was picked to be rich in hits.
# KDM5B inh – Primary screen for KDM5B Histone Demethylases FDH-coupled qHTS; Lysine-specific demethylase 5B (Homo sapiens), Q9UGL1; KDM5B demethylase, FDH-coupled NADH fluorescence (FDH is formaldehyde dehydrogenase); Potency, µM (series often up to 57.7 µM), usual class: inhibitors; hit rate 2.6% among 220,000; AID 1347165, 2019; active = well fitted inhibition curve with a large enough effect; note: 0% is about no effect; nearly all actives have a fitted effect of over 70% in size
# Target sequence (Q9UGL1 whole entry, looked up): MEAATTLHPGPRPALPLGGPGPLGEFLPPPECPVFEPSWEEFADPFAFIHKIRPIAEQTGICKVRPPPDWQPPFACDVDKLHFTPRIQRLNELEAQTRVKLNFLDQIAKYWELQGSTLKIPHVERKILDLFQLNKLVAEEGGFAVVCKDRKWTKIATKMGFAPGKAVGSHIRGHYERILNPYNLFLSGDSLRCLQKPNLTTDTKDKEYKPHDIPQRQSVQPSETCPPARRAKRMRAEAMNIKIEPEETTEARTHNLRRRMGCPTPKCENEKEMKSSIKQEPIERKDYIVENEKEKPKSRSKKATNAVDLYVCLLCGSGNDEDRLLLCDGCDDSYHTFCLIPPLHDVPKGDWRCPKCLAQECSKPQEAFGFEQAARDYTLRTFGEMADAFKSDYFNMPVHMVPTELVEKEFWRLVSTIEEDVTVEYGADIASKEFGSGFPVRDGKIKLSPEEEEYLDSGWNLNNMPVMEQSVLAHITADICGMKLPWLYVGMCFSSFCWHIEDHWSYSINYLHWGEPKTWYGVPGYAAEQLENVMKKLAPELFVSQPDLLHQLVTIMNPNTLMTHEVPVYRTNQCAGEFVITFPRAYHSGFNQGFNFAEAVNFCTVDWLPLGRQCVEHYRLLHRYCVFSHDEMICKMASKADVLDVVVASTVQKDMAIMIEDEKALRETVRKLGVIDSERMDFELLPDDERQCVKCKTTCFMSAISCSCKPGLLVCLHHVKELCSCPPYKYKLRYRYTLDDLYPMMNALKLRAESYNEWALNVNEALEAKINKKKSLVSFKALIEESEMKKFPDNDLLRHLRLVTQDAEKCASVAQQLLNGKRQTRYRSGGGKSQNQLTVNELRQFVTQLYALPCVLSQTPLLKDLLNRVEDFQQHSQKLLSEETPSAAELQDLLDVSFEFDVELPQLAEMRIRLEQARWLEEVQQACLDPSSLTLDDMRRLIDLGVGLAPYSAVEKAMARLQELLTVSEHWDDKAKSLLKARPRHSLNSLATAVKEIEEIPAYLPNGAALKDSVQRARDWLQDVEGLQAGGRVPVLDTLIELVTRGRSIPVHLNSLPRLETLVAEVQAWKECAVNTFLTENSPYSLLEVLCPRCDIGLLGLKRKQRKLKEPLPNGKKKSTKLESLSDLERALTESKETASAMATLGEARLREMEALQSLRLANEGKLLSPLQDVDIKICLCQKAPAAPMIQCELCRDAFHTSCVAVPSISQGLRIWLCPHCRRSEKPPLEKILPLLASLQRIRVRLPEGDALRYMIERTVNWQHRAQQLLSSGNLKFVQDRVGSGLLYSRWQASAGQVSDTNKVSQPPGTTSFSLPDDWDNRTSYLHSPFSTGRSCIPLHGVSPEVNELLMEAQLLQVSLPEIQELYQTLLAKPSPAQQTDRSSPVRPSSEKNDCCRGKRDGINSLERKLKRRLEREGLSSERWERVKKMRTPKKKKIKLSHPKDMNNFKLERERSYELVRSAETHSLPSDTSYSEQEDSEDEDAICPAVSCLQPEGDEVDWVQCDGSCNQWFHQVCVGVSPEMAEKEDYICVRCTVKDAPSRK
#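 Compound dilutions met 200 nM (final) KDM5BΔAP for 10 min at room temperature before substrate addition. The substrate mix held 12.5 µM H3K4me3 with cofactors 25 µM α-ketoglutarate and 50 µM Fe²⁺. NADH signal gain over 30 min defined activity.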
# Starred values were filed as active, the others as inactive; i = inactive. Potency is the fitted concentration of half-maximal effect.
SMILES,KDM5B inh
COc1ccc(-c2c(C)oc3cc(OC(=O)C(C)C)ccc3c2=O)cc1OC,i
CN(C)c1cccc(C(=O)N2CCC3(CC2)N=C(c2cccc(Br)c2)NO3)c1,32µM*
CCCOc1ccc(-c2csc(-c3ccc(Cl)cc3)n2)cc1,i
COC(=O)c1ccc(CNC(C)=O)cc1,i
O=C(NCc1ccc(F)cc1)c1nc(-c2ccc(Cl)cc2)c2ccccn12,25µM*
CO[C@@H]1C[C@H]2C(=O)Nc3ccc(-c4ccccc4F)cc3C(=O)N2C1,i
CN1CCN(C(=O)c2ccnc(-c3nnc4ccc(N(C)C)nn34)c2)CC1,i
O=C(NC1CCCC1)C1=Cc2cc(Br)ccc2OC=C1,i
COc1cc(F)ccc1-c1ccnc2ncnn12,25µM*
CCOC(=O)c1ccc(NCc2ccnc(N3CCOCC3)c2)nc1,i
Cc1ccc(-c2nc(CS(=O)(=O)CC3CCCO3)co2)c(C)c1 (stereo not drawn),i
COCCn1cc2c3c(cccc31)CN(C(=O)COc1cccc(C)c1)CC2,32µM*
COCCOC(=O)C1=C(C)N=C2SC=C(CC(=O)NCCc3ccccc3)N2C1c1ccccc1 (stereo not drawn),i
CN1CCCCC12Cc1ccccc1CN(C(=O)C1CCCC1)C2 (stereo not drawn),i
CC(=O)Nc1ccc(S(=O)(=O)N2CC[C@@H](CC(=O)O)[C@@H](CCN3CCCCC3)C2)cc1,i
CCc1ncc(-c2c(-c3ccccc3)ncn2CCCOc2cccnc2)cn1,i
O=C(NC1C2CC3CC(C2)CC1C3)c1cccc2c(Br)cccc12 (stereo not drawn),i
O=C(NC1CCCCC1)c1ccc2c(c1)N(Cc1ccccc1)C(=O)c1ccccc1S2,i
Cc1[nH]c2ccccc2c1/C=C(/C#N)C(=O)NCCO,i
COc1ccccc1C1=NS(=O)(=O)N(C)C(C(=O)Nc2ccn(Cc3ccc(C)cc3)n2)=C1,i
Cc1ccnc2nc(C(=O)OCC(=O)Nc3ccccc3)nn12,i
Cc1ccccc1S(=O)(=O)N1CCCC(CCC(=O)O)C1 (stereo not drawn),i
CC(C)Cn1nc(C(=O)N2CC(C(=O)N3CCCCC3)Oc3ccccc32)c2ccccc2c1=O (stereo not drawn),i
O=C(NCC1CCCO1)c1cc2c(=O)[nH]c(-c3ccccc3)cn2n1 (stereo not drawn),22µM*
CC(Nc1oc(COc2ccccc2Cl)nc1C#N)c1ccccc1 (stereo not drawn),i
SMILES,KDM5B inh
CC(=O)N1CCc2[nH]cnc2C12CCN(C(=O)Cn1nccc1C)CC2,i
O=C1Cc2c(-c3cccc(CO)c3)n[nH]c2CN1c1ccccc1,i
Fc1ccc(C2Cn3nnc(-c4nc(-c5cccc(C(F)(F)F)c5)no4)c3CO2)cc1 (stereo not drawn),i
O=C(NCc1nnc2ccc(-c3ccccc3)nn12)c1ccccc1F,28µM*
Cn1cc(-c2cccc(OC(F)(F)F)c2)c2nc(CN3CCNC(=O)C3)cn2c1=O,i
COc1ccccc1C(=O)NC[C@H]1COCc2nc3cc(C)ccc3n21,i
O=C(NCCc1noc(-c2cccnc2)n1)C1CCC1,i
CCn1c(=O)c2ccnn2c2ccc(C(=O)Nc3ccc(C)c(F)c3)cc21,8.9µM*
CC(C)C(=O)Oc1ccc2c(-c3cc4ccccc4oc3=O)cc(=O)oc2c1,i
O=c1cc(-c2ccncc2)oc2c(-c3ccccc3O)nccc12,i
CC(=O)Nc1ccc(NC(=O)CC2C=CCC2)cc1 (stereo not drawn),i
O=C(NCc1c[nH]c2ncccc12)c1ccncc1,i
CCNC(=O)N1CC(Oc2ccccc2-c2nc(-c3cnccn3)no2)C1,i
CN(Cc1cccnc1)Cc1nc(C2(O)CCN(Cc3ccccc3)CC2)cs1,i
CC(CCc1ccccc1)NC(=O)CNC(=O)c1cccs1 (stereo not drawn),i
COc1cccc(CNC(=O)CN2C(=O)NC3(CCCCC3)C2=O)c1,i
Cn1ccc(NC(=O)C2(C)CCc3cnc(Nc4ccccc4)nc32)n1 (stereo not drawn),i
O=C(c1ccccc1)N1CCC(Oc2ncccc2C(=O)N2CCCCC2)C1 (stereo not drawn),i
O=C(NCc1nnc2c(-c3nc(C4CC4)no3)cccn12)c1ccc(F)c(Cl)c1,28µM*
Cc1nc(N2CCC(C(=O)NCCC3=CCCCC3)CC2)cc(C(F)(F)F)n1,i
O=C(NCC(F)F)c1nc2sccn2c1Br,i
Cc1cc(=O)n(CC(=O)Nc2ccccc2C)c(N(C)Cc2ccccc2)n1,i
CCc1noc(-c2ccn3c(CNC(=O)Cc4cccc(F)c4)nnc3c2)n1,i
CCc1ccccc1CN1CCCC2(Cc3ccccc3CNC2=O)C1 (stereo not drawn),i
C[Si](C)(C)C#C/C=C/S(=O)(=O)c1ccccc1,i
SMILES,KDM5B inh
c1ccc(Cn2ccnc2)c(CNC2CCCCCC2)c1,i
COc1ccc(-c2nc3cnccn3c2NCCC(=O)N2CCCC(C)C2)cc1 (stereo not drawn),28µM*
c1cc(CNCCCn2ccnc2)ccn1,i
COC(=O)c1c(NC(=O)C2CCCCC2)sc(C(=O)N(C)C)c1C,i
N#Cc1ccccc1-c1ccc(-c2cn(Cc3nnc4ccccn34)nn2)o1,28µM*
COCc1ccc2c(c1)c(OC(C)(C)C(=O)NCc1cnccn1)nn2Cc1cccc(OC)c1,i
CCn1c(=O)n(CC)c2cc(S(=O)(=O)c3ccccc3)c(NC(=O)c3c(F)cccc3F)cc21,i
O=c1cc(-c2cccnc2)nc(-c2ccc(CN3CC[C@@H](O)C3)cc2)[nH]1,i
CN(C)C[C@@H]1CN(c2ccncn2)C[C@H]1NC(=O)Cn1c(=O)oc2ccccc21,i
COCC(=O)N1CCc2nc(C)nc(-c3ccc(OC)cc3)c2C1,32µM*
O=C(Nc1nccs1)[C@@H]1C[C@H](c2ccc(F)cc2)N(Cc2ccccc2Cl)C1,i
COc1ccc(C2C(C(=O)OC(C)(C)C)=C(C)N=C3SC=C(CC(=O)N4CCCC4)N32)cc1OC (stereo not drawn),i
OCC1(O)CCCN(Cc2ccccc2Cn2cccn2)C1 (stereo not drawn),i
Cc1nc(CN2Cc3nc(Oc4ccccc4)ccc3OCC2=O)cs1,i
CCc1nc2nccc(-c3ccc(OC)cc3F)n2n1,i
O=C(CCn1ccn2nc3c(c2c1=O)CCCC3)Nc1cccc(F)c1,i
CC(C)n1nc(OC(C)(C)C(=O)NC2CCOCC2)c2cc(CN3CCOCC3)ccc21,32µM*
COCc1cn2c(=O)n(C)cc(-c3cccc(F)c3)c2n1,i
O=C(CNC(=O)c1ccc(F)cc1)OCc1cc(=O)n2ccsc2n1,i
CN(C)CCCNC1CCCCC1,i

# Screening results deposited in PubChem by National Center for Advancing Translational Sciences (NCATS).
